# In PubChem BioAssay AID540276 (National Center for Advancing Translational Sciences (NCATS), 2011):
# The whole screen tested about 300,000 compounds, of which about 5,400 (1.8%) were called active. Another 28% or so got no clear call; they are omitted. For the sample, actives were picked, then their nearest neighbours and some compounds at random. Unmarked numbers belong to inactive results. The call rests on the fitted dose curve; tested in HEK293 cells.
# Assay: qHTS for inhibitors of binding or entry into cells for Marburg Virus
# Conditions: Marburg virus pseudotyped entry inhibition, cell reporter; series mostly up to 37.8 µM; activity change, negative = inhibition: at the top concentration
# On the % scale 0 is the no-effect control and ±100 the full control effect; potency means the concentration at half of the fitted maximal effect.
Structure (SMILES),Potency,"activity change, negative = inhibition"
Cc1ccc(C(=O)OCC(=O)N2CCCCCC2)cc1S(=O)(=O)N1CCOCC1,,4.19%
CCOc1ccc(C(=O)Nc2c3c(nn2-c2ccccc2)CS(=O)(=O)C3)cc1,,-5.01%
OCCNc1nc2ccccc2n1-c1ncnc2sc3c(c12)CCC3,11.2 µM (active),
C(=N/Nc1cc(N2CCOCC2)nc(N2CCOCC2)n1)/c1ccccc1,2.51 µM (active),
CC[C@@H]1Cc2cc(O)ccc2C2=C1c1ccc(O)cc1C[C@H]2CC,35.5 µM (active),
Cc1ccccc1CCNC(=O)C1CCC(=O)N(Cc2ccc(Cl)cc2)C1 (stereo unspecified),,0.744%
CC(NC(=O)c1ccccc1)C(=O)OCC(=O)Nc1cccc(S(=O)(=O)N2CCCC2)c1 (stereo unspecified),,-30.3%
COc1ccc2c(c1O)-c1cccc3c1[C@@H](C2)N(C)CC3,1 µM (active),
CCOc1ccccc1Nc1nnc(SCC(=O)NCC2CCCO2)s1 (stereo unspecified),,-0.761%
c1ccc(-c2nnc(N3CCOCC3)c3ccccc23)cc1,,-2.47% [at 46.1 µM]
COc1ccc(/C=C/C(=O)NC(=S)N2CCCC(C(N)=O)C2)cc1 (stereo unspecified),,-0.358% [at 46.1 µM]
COc1ccc(C(=O)Nc2ccccc2C(=O)N/N=C/c2ccccc2OC)cc1,inactive,
CCOc1cccc(-c2nnc(SCC(=O)NC3CC3)n2C)c1,,4.57% [at 46.1 µM]
COc1ccc(OC)c(C(c2nnnn2C(C)(C)C)N2CCc3ccccc3C2)c1 (stereo unspecified),12.6 µM (active),
Cc1ccc(S(=O)(=O)N(CC(=O)NCc2ccco2)c2ccccc2C)cc1,,22.1% [at 46.1 µM]
Cc1cccc(-n2c(SCC(N)=O)nc3c(oc4ccccc43)c2=O)c1,,-0.67% [at 46.1 µM]
COc1cccc(CNC(=O)c2ccc3c(Cl)c4c(nc3c2)CCCC4)c1,,-21.5% [at 46.1 µM]
O=C(Cc1ccc(S(=O)(=O)N2CCOCC2)s1)NCCOc1ccccc1F,inactive,
Cc1cc(O)c(Sc2ccccc2)c(=O)o1,,-11.6% [at 46.1 µM]
COC(=O)CC=C[C@@H](C)[C@@H](C=NOC[C@H]1O[C@H](c2ccccc2)C=C[C@H]1Oc1ccc(OC)cc1)N[S+](=O)([O-])c1ccc(C)cc1,,1.02% [at 14.2 µM]
CCOc1ccc(CCNC(=O)COC(=O)C2CCN(S(=O)(=O)c3ccccc3)CC2)cc1OCC,,2.99%
CC(C)=CCCC(C)=CCN1C(=O)[C@]2(OCCC=C[C@H]2C)c2ccccc21,,2.91% [at 14.2 µM]
CCCCCCC(O)(CCN1CCCCC1)c1ccccc1 (stereo unspecified),12.6 µM (active),
Cc1ccc(OCc2cc(C(=O)N(C)CCn3ccnc3C)no2)cc1C,,6.47%
CCOc1ccc(C(C)=O)cc1COC(=O)CNC(=O)c1cccs1,,19.3%
COc1ccccc1C(=O)N(C1=NC(C)CS1)c1ccc(Cl)cc1 (stereo unspecified),,-6.31% [at 46.1 µM]

Structure (SMILES),Potency,"activity change, negative = inhibition"
CC(C)CC1C(=O)N(Cc2cn(Cc3ccco3)nn2)CCS(=O)(=O)N1Cc1ccc(-c2ccc(Cl)c(Cl)c2)cc1 (stereo unspecified),25 µM (active),
O=C(Nc1ccc(Cl)c(Cl)c1)c1ccccc1NC(=O)C1CC=CCC1C(=O)O (stereo unspecified),,18.7% [at 46.1 µM]
O=C(CCn1nnnc1CN1CCOCC1)N1CCC(c2ccccc2Cl)C1 (stereo unspecified),,-5.89%
COc1ccc(C(=O)CSc2nnc(-c3ccco3)o2)cc1,,13.7% [at 46.1 µM]
COc1cccc(/C=N/Nc2ccc(S(=O)(=O)Nc3ccccc3C(=O)O)cc2[N+](=O)[O-])c1O,,28.6%
CCN(CC)CCCC(C)Nc1ccnc2cc(Cl)ccc12 (stereo unspecified),5.62 µM (active),
COc1ccc(CCN(C)CCN2C(=O)c3ccccc3C2=O)cc1OC,,12.3%
O=C(Nc1c(Br)cc2c(c1Br)Cc1cc([N+](=O)[O-])ccc1-2)C(Cl)Cl,,12.8%
CC(=O)c1ccc(S(=O)(=O)Nc2ccc(-c3ccc4nncn4n3)cc2)cc1,,-15.7%
O=C(COc1cccnc1[N+](=O)[O-])Nc1ccc(Cl)cc1F,,17.4% [at 46.1 µM]
O=C(c1ccc2c(c1)N(Cc1ccccc1)C(=O)c1ccccc1S2(=O)=O)N1CCCC1,,-4.79% [at 46.1 µM]
COc1ccc(Cl)cc1NC(=O)c1cccc(N2C(=O)C3CC=CCC3C2=O)c1 (stereo unspecified),,-11.5%
COc1ccc(CCNC2=C(Cl)C(=O)N(Cc3ccccc3)C2=O)cc1OC,11.2 µM (active),
Cc1cccc(-n2c(N)cc(=O)nc2SC(C)C(=O)NC2CCCCC2)c1 (stereo unspecified),,-1.1%
CCCC(O)(c1ccccc1)C(c1ccccc1)c1ccccn1 (stereo unspecified),,-15.5% [at 46.1 µM]
COC(=O)c1ccc(CNC(=O)c2ccc3oc(C(C)C)nc3c2)cc1,,8.4%
Cc1cc(N2CCN(c3ccccc3)CC2)nc(N2CCOCC2)n1,,-28.4% [at 46.1 µM]
COc1ccccc1-n1c(=S)[nH]c2c(sc(=S)n2-c2ccc(C)cc2C)c1=O,,-1.23% [at 46.1 µM]
NC(=O)c1cc2ccccc2o/c1=N/NC(=O)c1cccc(F)c1,,-5.08% [at 46.1 µM]
Cc1nn2c(c1-c1ccccc1)N=C(c1ccco1)CC2c1ccccc1 (stereo unspecified),0.517 µM (active),
CC(=O)c1ccc(S(=O)(=O)N(C)CCCC(=O)N(C)Cc2ccccc2F)cc1,,4.44% [at 46.1 µM]
CC1(C(=O)NNC(=S)NCC2CCCO2)CC1(Cl)Cl (stereo unspecified),,-2.45% [at 46.1 µM]
O=C(Nc1ccc(S(=O)(=O)Nc2ccccn2)cc1)c1ccccc1,,1.38%
COc1ccc(CNC(=O)COC(=O)C2=Cc3ccccc3OC2)cc1,,-0.272% [at 46.1 µM]
Cc1cccnc1CCNC(=O)C1CCC(=O)N(Cc2cccc(F)c2)C1 (stereo unspecified),,5.71%
